In ChEMBL document CHEMBL1961873, “Compounds: GSK PKIS; Assays: Nanosyn kinase panel” (2012):

Tests used:
[1] = molecular target: T1, Ephrin type-B receptor 2 (Homo sapiens) (UniProt P29323); conditions: at 1 µM
T1 sequence (whole entry): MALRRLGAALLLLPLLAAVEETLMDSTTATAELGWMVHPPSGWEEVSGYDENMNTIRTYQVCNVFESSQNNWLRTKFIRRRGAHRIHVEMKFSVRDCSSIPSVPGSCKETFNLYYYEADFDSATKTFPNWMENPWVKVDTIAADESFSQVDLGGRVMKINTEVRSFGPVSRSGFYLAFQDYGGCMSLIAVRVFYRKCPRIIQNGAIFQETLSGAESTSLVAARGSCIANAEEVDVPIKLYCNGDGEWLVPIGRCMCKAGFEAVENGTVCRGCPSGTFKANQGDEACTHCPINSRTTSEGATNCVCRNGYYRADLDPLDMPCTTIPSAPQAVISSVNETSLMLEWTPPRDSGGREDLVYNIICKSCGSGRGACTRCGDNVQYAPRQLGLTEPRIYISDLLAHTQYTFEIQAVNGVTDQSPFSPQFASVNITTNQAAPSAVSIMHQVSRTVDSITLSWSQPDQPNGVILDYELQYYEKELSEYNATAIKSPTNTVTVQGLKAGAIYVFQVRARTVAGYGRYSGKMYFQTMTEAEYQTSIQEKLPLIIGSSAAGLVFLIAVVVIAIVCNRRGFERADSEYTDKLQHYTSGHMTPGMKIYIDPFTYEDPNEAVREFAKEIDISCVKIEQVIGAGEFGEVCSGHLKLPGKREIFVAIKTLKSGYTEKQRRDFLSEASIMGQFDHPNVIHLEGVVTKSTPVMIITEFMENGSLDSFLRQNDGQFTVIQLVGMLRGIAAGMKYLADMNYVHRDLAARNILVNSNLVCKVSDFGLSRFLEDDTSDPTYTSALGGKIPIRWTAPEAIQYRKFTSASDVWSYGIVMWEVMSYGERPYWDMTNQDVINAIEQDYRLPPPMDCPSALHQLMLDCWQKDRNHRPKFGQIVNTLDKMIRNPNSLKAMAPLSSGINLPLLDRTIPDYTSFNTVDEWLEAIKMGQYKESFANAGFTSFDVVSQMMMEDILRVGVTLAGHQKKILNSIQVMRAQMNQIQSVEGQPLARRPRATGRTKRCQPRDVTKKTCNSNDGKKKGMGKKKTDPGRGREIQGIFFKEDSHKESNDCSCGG

[2] = molecular target: T2, Ephrin type-B receptor 3 (Homo sapiens) (UniProt P54753); conditions: at 0.1 µM
T2 sequence (whole entry): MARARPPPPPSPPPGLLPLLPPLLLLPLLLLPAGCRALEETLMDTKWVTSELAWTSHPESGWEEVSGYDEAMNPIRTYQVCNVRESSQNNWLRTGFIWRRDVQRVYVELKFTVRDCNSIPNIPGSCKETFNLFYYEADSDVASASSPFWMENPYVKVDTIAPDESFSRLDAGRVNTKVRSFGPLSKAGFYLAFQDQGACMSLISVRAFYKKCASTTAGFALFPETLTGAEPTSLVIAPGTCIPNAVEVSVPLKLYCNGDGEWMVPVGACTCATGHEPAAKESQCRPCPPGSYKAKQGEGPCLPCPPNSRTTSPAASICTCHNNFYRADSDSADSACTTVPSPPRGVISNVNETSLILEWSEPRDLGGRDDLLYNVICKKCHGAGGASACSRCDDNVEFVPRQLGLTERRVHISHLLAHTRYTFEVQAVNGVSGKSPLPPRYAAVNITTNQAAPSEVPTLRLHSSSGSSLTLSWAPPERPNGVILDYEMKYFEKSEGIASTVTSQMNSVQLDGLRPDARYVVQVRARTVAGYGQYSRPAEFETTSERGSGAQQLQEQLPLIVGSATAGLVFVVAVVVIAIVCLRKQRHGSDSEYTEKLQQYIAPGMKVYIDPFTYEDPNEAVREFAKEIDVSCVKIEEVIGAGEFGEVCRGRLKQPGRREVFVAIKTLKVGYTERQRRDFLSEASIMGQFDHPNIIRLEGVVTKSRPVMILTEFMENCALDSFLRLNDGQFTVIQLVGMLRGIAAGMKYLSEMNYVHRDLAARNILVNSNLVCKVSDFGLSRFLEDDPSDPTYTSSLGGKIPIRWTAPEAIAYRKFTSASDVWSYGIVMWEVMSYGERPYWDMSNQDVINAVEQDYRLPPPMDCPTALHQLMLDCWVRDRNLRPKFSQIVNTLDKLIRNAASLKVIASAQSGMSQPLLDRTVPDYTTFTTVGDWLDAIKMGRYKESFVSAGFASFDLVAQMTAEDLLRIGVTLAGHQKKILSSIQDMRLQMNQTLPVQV

[3] = molecular target: T2, Ephrin type-B receptor 3 (Homo sapiens); conditions: at 1 µM
[4] = molecular target: T3, Ephrin type-B receptor 4 (Homo sapiens) (UniProt P54760); conditions: at 0.1 µM
T3 sequence (whole entry): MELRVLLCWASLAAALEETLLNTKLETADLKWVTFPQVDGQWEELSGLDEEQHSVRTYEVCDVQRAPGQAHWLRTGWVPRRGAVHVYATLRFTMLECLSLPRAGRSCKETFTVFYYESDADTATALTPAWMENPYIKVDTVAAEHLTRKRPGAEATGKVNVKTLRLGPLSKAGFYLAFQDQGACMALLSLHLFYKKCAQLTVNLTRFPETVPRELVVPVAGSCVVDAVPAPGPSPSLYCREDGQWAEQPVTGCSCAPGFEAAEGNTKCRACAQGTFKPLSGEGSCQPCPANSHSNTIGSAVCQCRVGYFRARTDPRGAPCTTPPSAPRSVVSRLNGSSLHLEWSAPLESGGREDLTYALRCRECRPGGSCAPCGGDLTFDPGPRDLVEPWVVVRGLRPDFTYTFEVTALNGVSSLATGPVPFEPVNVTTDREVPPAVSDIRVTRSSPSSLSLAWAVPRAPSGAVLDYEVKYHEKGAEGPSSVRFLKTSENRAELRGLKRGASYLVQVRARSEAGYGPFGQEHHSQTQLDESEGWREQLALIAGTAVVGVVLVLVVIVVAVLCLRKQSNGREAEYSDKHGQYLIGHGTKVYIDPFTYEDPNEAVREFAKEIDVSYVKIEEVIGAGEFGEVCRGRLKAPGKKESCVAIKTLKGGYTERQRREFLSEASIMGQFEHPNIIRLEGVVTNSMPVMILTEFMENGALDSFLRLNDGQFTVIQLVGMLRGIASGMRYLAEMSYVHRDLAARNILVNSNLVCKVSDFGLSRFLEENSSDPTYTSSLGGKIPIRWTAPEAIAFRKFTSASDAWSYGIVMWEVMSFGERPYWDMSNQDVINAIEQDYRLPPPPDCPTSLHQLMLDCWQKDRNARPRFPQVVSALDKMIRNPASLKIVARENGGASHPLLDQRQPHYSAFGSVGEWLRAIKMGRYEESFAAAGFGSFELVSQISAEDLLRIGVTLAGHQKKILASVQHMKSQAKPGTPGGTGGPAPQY

[5] = molecular target: T3, Ephrin type-B receptor 4 (Homo sapiens); conditions: at 1 µM
[6] = molecular target: Receptor tyrosine-protein kinase erbB-2 (Homo sapiens) (UniProt P04626); conditions: at 0.1 µM
[7] = molecular target: Receptor tyrosine-protein kinase erbB-2 (Homo sapiens) (UniProt P04626); conditions: at 1 µM
[8] = molecular target: Receptor tyrosine-protein kinase erbB-4 (Homo sapiens) (UniProt Q15303); conditions: at 0.1 µM
[9] = molecular target: Receptor tyrosine-protein kinase erbB-4 (Homo sapiens) (UniProt Q15303); conditions: at 1 µM
[10] = molecular target: Tyrosine-protein kinase Fer (Homo sapiens) (UniProt P16591); conditions: at 0.1 µM;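 further: reported figures are averaged percent inhibition of FER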
Tyrosine-protein kinase Fer (Homo sapiens), sequence (P16591 whole entry, looked up): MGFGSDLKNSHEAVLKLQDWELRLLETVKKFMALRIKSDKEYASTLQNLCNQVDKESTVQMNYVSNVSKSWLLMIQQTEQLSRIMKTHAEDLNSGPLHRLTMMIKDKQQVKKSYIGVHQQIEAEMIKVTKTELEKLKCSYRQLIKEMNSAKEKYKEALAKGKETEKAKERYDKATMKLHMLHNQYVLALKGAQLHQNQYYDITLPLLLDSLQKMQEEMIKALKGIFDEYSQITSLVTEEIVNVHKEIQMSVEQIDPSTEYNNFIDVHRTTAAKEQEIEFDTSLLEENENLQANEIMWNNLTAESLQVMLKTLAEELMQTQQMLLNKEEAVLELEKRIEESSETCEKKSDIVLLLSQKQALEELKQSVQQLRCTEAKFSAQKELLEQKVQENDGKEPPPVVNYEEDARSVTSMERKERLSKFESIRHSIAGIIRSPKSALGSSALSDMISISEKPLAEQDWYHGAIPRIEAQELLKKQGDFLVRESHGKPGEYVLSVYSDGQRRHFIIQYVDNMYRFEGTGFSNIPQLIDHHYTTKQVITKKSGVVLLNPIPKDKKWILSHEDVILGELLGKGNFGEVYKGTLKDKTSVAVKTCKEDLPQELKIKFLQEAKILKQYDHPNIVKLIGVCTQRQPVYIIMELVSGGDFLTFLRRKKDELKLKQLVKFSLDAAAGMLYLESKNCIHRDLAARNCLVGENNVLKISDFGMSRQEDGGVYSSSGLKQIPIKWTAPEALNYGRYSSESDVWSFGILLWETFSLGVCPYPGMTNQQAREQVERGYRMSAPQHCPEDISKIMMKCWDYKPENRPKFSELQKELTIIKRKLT

Receptor tyrosine-protein kinase erbB-2 (Homo sapiens), sequence (P04626 whole entry): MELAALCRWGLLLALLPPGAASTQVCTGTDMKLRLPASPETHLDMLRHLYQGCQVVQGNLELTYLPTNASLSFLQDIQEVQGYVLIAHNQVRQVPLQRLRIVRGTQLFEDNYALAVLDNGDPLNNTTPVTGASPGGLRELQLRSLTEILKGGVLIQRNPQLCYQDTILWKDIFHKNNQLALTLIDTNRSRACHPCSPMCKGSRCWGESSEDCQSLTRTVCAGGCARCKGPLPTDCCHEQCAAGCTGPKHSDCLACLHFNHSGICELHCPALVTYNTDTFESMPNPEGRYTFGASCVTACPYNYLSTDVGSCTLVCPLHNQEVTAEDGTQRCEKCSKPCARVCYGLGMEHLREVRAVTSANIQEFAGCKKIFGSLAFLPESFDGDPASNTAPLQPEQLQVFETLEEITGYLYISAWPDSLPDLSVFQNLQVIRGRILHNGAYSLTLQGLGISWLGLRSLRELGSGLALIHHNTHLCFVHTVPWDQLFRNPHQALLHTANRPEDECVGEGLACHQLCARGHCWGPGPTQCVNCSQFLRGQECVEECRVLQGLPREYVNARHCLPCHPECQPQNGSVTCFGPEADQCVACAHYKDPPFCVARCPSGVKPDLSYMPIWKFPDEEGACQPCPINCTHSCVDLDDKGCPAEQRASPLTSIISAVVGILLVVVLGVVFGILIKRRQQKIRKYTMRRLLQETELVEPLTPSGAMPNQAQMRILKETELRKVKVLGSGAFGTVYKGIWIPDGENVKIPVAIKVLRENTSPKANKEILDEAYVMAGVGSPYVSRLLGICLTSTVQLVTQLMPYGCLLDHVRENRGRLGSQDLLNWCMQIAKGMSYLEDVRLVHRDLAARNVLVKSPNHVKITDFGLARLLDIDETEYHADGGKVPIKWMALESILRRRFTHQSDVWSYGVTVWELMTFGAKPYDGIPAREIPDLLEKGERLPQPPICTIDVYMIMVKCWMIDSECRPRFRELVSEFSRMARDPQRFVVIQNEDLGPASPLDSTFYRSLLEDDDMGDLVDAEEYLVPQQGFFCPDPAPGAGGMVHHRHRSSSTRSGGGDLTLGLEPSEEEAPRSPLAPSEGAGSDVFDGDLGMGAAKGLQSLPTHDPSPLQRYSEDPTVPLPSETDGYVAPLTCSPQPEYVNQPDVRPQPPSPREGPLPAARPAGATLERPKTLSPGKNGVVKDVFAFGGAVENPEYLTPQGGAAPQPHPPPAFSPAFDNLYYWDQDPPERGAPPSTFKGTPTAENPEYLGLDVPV
Receptor tyrosine-protein kinase erbB-4 (Homo sapiens), sequence (Q15303 whole entry): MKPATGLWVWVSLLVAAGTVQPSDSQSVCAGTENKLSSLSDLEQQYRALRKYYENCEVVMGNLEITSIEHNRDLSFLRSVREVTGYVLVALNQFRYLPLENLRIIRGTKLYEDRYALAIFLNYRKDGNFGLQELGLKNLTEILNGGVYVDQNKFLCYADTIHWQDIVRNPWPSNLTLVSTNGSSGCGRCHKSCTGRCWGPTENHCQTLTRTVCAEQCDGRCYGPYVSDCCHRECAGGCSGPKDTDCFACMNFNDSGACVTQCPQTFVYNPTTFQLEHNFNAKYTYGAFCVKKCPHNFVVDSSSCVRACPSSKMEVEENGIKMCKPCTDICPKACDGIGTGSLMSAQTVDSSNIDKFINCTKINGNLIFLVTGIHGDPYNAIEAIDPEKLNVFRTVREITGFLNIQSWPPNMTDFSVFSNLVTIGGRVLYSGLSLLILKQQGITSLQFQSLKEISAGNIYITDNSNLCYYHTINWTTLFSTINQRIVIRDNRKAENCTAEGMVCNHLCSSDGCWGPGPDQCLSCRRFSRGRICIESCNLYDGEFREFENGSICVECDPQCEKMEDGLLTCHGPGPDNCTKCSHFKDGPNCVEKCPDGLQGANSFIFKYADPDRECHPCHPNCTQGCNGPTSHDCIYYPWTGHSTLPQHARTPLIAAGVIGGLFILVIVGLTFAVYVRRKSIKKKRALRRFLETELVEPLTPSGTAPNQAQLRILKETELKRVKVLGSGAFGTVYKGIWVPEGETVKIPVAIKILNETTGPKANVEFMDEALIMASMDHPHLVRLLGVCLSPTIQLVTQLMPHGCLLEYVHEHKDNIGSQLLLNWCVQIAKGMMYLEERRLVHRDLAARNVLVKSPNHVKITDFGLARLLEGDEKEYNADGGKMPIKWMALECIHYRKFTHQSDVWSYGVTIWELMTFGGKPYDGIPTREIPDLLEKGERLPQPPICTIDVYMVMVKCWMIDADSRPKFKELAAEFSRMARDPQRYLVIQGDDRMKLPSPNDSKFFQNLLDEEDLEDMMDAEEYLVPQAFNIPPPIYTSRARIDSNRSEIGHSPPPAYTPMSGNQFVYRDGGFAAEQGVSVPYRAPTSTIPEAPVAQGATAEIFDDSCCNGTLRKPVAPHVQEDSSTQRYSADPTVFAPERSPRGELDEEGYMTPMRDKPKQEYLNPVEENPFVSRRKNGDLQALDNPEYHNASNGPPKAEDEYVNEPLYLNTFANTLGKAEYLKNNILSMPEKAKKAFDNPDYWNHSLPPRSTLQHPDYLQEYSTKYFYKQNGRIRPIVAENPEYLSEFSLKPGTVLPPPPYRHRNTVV

Structure (SMILES)	inhibition [1] [%]	inhibition [2] [%]	inhibition [3] [%]	inhibition [4] [%]	inhibition [5] [%]	inhibition [6] [%]	inhibition [7] [%]	inhibition [8] [%]	inhibition [9] [%]	inhibition [10] [%]
NS(=O)(=O)c1ccc(N/N=C2\C(=O)Nc3ccc(-c4cnco4)cc32)cc1	7.61	-2.23	-3.53	-2.49	-0.26	4.9	13.6	5.79	14.2	1.03
N#Cc1ccc(Oc2nccc(-c3c(-c4ccc(F)cc4)ncn3C3CCNCC3)n2)cc1	10.3	5.17	5.31	-0.34	2.48	4.34	2.33	9.54	11.9	3.43
O=C(NCC1CC1)c1ccc(-c2cccc(C(=O)NC3CC3)c2)cc1	11.8	3.55	2.98	1.37	1.03	-0.54	1.1	16.7	6.05	0.26
CCc1ccc(Oc2nccc(-c3c(-c4ccc(F)cc4)ncn3C3CCNCC3)n2)cc1	9.06	4.55	4.56	1.97	3.15	1.55	7.71	7.62	11.6	-1.66
O=C(Nc1n[nH]c2cc(-c3cc(F)ccc3F)ccc12)C1CC1	8.75	8.17	2.98	2.32	4.67	3.32	1.51	8.07	8.44	2.98
Cc1nnc(-c2ccc(C)c(-c3ccc(C(=O)NCc4ccc(Cl)cc4)cc3)c2)o1	2.23	1.15	-1.34	-0.5	-2.62	5.39	4.99	3.42	7.48	3.34
Cc1ccc(NC(=O)c2ccoc2)cc1-c1ccc(C(=O)NCC2CC2)cc1	5.88	3.21	3.35	0.88	0.82	5.47	5.7	8.06	10.6	0.47
NS(=O)(=O)c1ccc(N/N=C2\C(=O)Nc3ccc(C(=O)NCCCn4ccnc4)cc32)cc1	13.3	5.75	4.37	1.61	5.27	4.39	5.69	8.45	14.6	–
COc1cc2ncn(-c3cc(OCc4ccccc4C(F)(F)F)c(C(C)=O)s3)c2cc1OC	9	3.62	3.29	0.64	3.47	3.47	4.43	6.91	9.68	2.43
O=C1NC(=O)C(c2cccc(Cl)c2)=C1Nc1ccc(Cl)c(C(=O)O)c1	3.04	10.6	4.29	0.79	0.05	2.66	1.74	7.3	10	3.46
Clc1ccc(CNc2nccc(-c3cnn4ncccc34)n2)cc1	9.79	2.09	2	0.83	0.64	-2.69	2.99	3.33	1.08	3.91
CN1CCN(CCCNc2nc3ccc(Oc4ccc(NC(=O)Nc5cc(C(F)(F)F)ccc5F)cc4)cc3[nH]2)CC1	58.8	-3.09	-6.41	-1.44	16.4	-2.7	-2.07	3.38	2.56	3.88
O=C1Nc2ccc(I)cc2C1=Cc1cc(Br)c(O)c(Br)c1	6.84	0.93	5.23	5.1	4.33	3.38	2.46	5.63	10.5	-1.96
CN(C)CCOc1ccc(-c2cc(-c3ccc4c(c3)CCC4=NO)c(-c3ccncc3)o2)cc1	6.81	-0.49	5.63	0.06	1.37	3.66	5.12	1.69	13	-1.17
COc1cccc(/C=N/Nc2ncnc3c2cnn3-c2cccc(OC)c2)c1	5.8	1.82	3.68	0.66	1.2	0.2	5.67	5.57	10	-0.09
NCc1ccc(-n2c(-c3nonc3N)nc3cnccc32)cc1	8.48	7.61	3.86	2.23	1.42	2.39	2.56	16.3	18	3.01
COc1ccc2cc(-c3c(-c4ccncc4)nc(-c4ccc([S+](C)[O-])cc4C)n3C)ccc2c1 (centres undefined)	19.7	4.06	14.6	4.17	22.5	1.42	5.05	9.39	37.1	1.31
